Measured values taken from ChEMBL document CHEMBL3988442, “University of Dundee, Small-Polar-MMV Screening Library” (2021).
Hit rate of the full screen: of about 48,000 compounds, about 13,000 (27%) showed an effect of 50% or more. This is one part of the list.

System: Wolbachia pipientis
Experiment: Anti-Wolbachia Cell-Based Screen
Type: functional
Design: scale not given: in the data most compounds retested in dose-response had high values
Conditions: 5 µM

Point of comparison: `CC(=O)N(Cc1ncc(C(C)C)o1)C1CCN(CCn2cccn2)C1` (configuration not stated), “Percent Effect” value 8.925%. Against it:
- COCCN(Cc1ccc(F)cc1Cl)C(=O)c1ccc(=O)[nH]n1 — lower, -1.923%
- CCc1nsc(N2CCN(CC(=O)Nc3c(C)n[nH]c3C)CC2)n1 — lower, -25.55%
- CCc1nc(CN2CCCN(C(=O)COCC3CC3)CC2)cs1 — lower, -1.235%
- CCN(CC(C)O)C(=O)Nc1cnn(CCOC)c1 (configuration not stated) — lower, -12.18%
- NC(=O)NC(=O)CCN1CCCN(c2nccs2)CC1 — lower, -3.66%
- COCc1cc(N(C)Cc2cnccn2)nc(C(C)(C)C)n1 — lower, 4.515%
- CC(C)(CNCc1ccc(OCc2cscn2)cc1)C(N)=O.Cl — lower, 0.3922%
- COc1ccccc1Oc1ncccc1CNC(=O)C1(C)CCCNC1 (configuration not stated) — higher, 21.66%
- COc1ccc(F)cc1NC(=O)NCC1(C)COC1 — lower, 5.652%
- COc1ccccc1CN(C)C(=O)CN1C(=O)OC[C@@H]1c1ccccc1 — lower, -5.71%
- CCOC(=O)C1(Cc2cccc(OC)c2)CCN(Cc2ccon2)CC1 — lower, 2.808%
- COc1ccc(F)cc1NC(=O)NCC1(CN2CCOCC2)CC1 — higher, 21.38%
- COc1ccc(F)cc1-c1ccccc1CC1(C(=O)O)CCOCC1 — higher, 118.1%
- COc1ccccc1CCN[C@@H]1c2ccccc2C2(CCNCC2)[C@H]1O — lower, -1.43%
- COc1ccccc1-c1ccccc1CC1(C(=O)O)CCNCC1 — higher, 100.9%
- CCOC(=O)C1(Cc2ccccc2-c2ccccc2OC)CCNCC1.Cl — higher, 172.1%
- O=C(Cc1ccccn1)N1CCn2cc(Cn3cncn3)nc2C1 — higher, 22.42%
- Cn1cc(C2(C)CN(c3ncccc3C#N)CCO2)cn1 (configuration not stated) — lower, -13.05%
- CN(C)Cc1ccnc(NS(=O)(=O)CCc2ccccc2)c1 — lower, -12.88%
- OCc1cc2ccccc2nc1N1CCCC1 — lower, 4.126%
- CN(C)CCNC(=O)c1cc2n(n1)CCN(C(=O)c1ccco1)C2 — lower, -13.42%
- Cc1cc(C)c(C(=O)N2CCn3nc(C(=O)NCCN(C)C)cc3C2)[nH]1 — lower, -6.569%
- CCCc1nc(C(=O)N2CCn3nc(C(=O)OC)cc3C2)cs1 — higher, 111.4%
- COC(=O)c1cc2n(n1)CCN(C(=O)c1csc(CN(C)C)n1)C2 — higher, 85.52%
- CCCc1nc(C(=O)N2CCN(C(=O)OC)CC2)cs1 — lower, -2.631%
- CCCc1nc(C(=O)N2CCN(C(=O)c3ccc(OC)cc3)CC2)cs1 — higher, 10.06%
- Cc1cc(C)c2nc(CN3C[C@H](CCO)[C@@H](N)C3)cc(O)c2c1 — lower, -3.113%
- CCOCC(=O)Nc1ccc(-n2ccc(C(N)=O)n2)cc1 — lower, 5.23%
- CCc1ccc(CN2CCC(=O)N(CC3CC3)C(C(C)C)C2)nc1 (configuration not stated) — lower, -6.583%
- Cc1cc(CNC(=O)c2ccc(F)c(COCC3CC3)c2)no1 — lower, 7.35%
- Cn1cnnc1C1CCCN(C(=O)NCCNc2ccccn2)C1 (configuration not stated) — higher, 14.43%
- Cn1cnnc1C1CCCN(C(=O)NCCn2ccnc2)C1 (configuration not stated) — higher, 89.71%
- Cn1cnnc1C1CCCN(C(=O)NCCOc2ccccc2)C1 (configuration not stated) — lower, 6.909%
- Cn1cnnc1C1CCCN(C(=O)NCCCn2cccn2)C1 (configuration not stated) — higher, 106.2%
- COCCCNC(=O)N1CCCC(c2nncn2C)C1 (configuration not stated) — lower, -7.003%
- CC(C)N1CCC(Cc2cc(-c3cc(F)ccc3C(=O)O)ncn2)C1 (configuration not stated) — higher, 139.5%
- CC(C)N1CCC(CNC(=O)CCc2cc(F)ccc2F)C1 (configuration not stated) — higher, 16.43%
- CC(C)N1CCC(CNC(=O)COc2ccc(F)cc2F)C1 (configuration not stated) — lower, 8.17%
- CC(C)N1CCC(Cc2cncc(-c3cc(F)ccc3C(=O)O)n2)C1 (configuration not stated) — higher, 135%
- Cn1cc(C(=O)O)c(-c2ccc(F)cc2F)n1 — lower, -6.689%
- CC(C)N1CCC(CC(=O)NC(C(=O)O)c2ccc(F)cc2)CC1 (configuration not stated) — lower, 7.704%
- CC(C)N1CCC(Cc2cc(-c3ccccc3C(=O)O)ncn2)CC1 — lower, -18.63%
- CC(C)N1CCC(Cc2cncc(-c3cc(F)ccc3C(=O)O)n2)CC1 — higher, 98.45%
- CC(C)N1CCC(CC(=O)NC(C(=O)O)c2cc(F)ccc2F)CC1 (configuration not stated) — higher, 9.298%
- CN1CCC(Cc2cccc(-c3cc(F)ccc3C(=O)O)n2)CC1 — higher, 135.9%
- CN1CCC(Cc2noc(-c3cn(Cc4ccc(F)cc4)nn3)n2)CC1 — lower, -9.878%
- CC(C)N1CCC(CC(=O)NC(C(=O)O)c2cccc(F)c2)CC1 (configuration not stated) — lower, -7.789%
- CC(C)c1ccc(S(=O)(=O)NC2(CC(N)=O)CCC2)cc1 — lower, -1.072%
- Cn1cc(CN2CC[C@@H]3[C@@H](CCC(=O)N3CCc3c[nH]cn3)C2)cn1 — lower, 6.547%
- CCOCCS(=O)(=O)N(CC)Cc1ccc(Cl)s1 — lower, -4.367%
- CCc1nn(C)c(Cl)c1CN1CCN(c2nc(C(N)=O)cs2)CC1 — higher, 12.42%
- O=C1COC2(CCN(c3ncccn3)CC2)CN1c1ccsc1 — higher, 18.21%
- CCc1cnc(CN(C(C)=O)C2CCN(CCN3CCCCC3)C2)o1 (configuration not stated) — higher, 112.7%
- CCc1cnc(CN(C(C)=O)C2CCN(CCS(C)(=O)=O)C2)o1 (configuration not stated) — lower, -15.83%
- CCc1cnc(CN(C(C)=O)C2CCN(CC3(O)CCCCC3)C2)o1 (configuration not stated) — higher, 86.51%
- CCc1cnc(CN(C(C)=O)C2CCN(CC(=O)N3CCCC3)C2)o1 (configuration not stated) — higher, 113.8%
- COc1cccc(CN(C)Cc2cc(C#N)ccc2F)c1OC — lower, -16.49%
- O=C(c1c[nH]c(=O)[nH]1)N1CCCC2(CCC(=O)N(C3CCCC3)C2)C1 (configuration not stated) — lower, 5.666%
- CC(C(=O)NC1CCCCC1)N1CCc2[nH]nc(C(F)(F)F)c2C1 (configuration not stated) — lower, -5.733%
- Cc1nccn1-c1ccc(N2CCC(NC(C)CC(C)C)CC2)cc1 (configuration not stated) — higher, 16.66%
- COCCN1CCc2cc(C(=O)NCC3CC3)c(NC(C)C)nc2CC1.O=C(O)C(F)(F)F.O=C(O)C(F)(F)F — lower, -15.94%
- COCCN1CCc2cc(C(=O)O)c(NCC3CC3)nc2CC1.O=C(O)C(F)(F)F.O=C(O)C(F)(F)F — higher, 96.69%
- CNC(=O)c1cc2c(nc1NCC(C)C)CCN(CCOC)CC2.O=C(O)C(F)(F)F.O=C(O)C(F)(F)F — lower, 1.626%
- COCCN1CCc2cc(C(=O)NC(C)C)c(NCC(C)C)nc2CC1.O=C(O)C(F)(F)F.O=C(O)C(F)(F)F — lower, 1.817%
- COCCN1CCc2cc(C(=O)N(C)C)c(NCC3CC3)nc2CC1.O=C(O)C(F)(F)F.O=C(O)C(F)(F)F — lower, 1.501%
- COCCN1CCc2cc(C(=O)NC(C)C)c(NCC3CC3)nc2CC1.O=C(O)C(F)(F)F.O=C(O)C(F)(F)F — higher, 103.7%
- Cc1[nH]ncc1CCCNC(=O)Nc1ccc(S(C)(=O)=O)nc1 — lower, 0.4286%
- O=c1[nH]c(CN(Cc2ccco2)C2CCCC2)nc2ccccc12 — lower, 5.367%
- O=C(c1ccno1)N1CCOC[C@H](Oc2ccc(C(F)(F)F)cc2)C1 — lower, -17.29%
- CCN(CC)CCCN1CCN(c2nc(C)cnc2C)CC1 — higher, 20.67%
- CCN(CC1CCOC1)C(=O)NCc1ccc(-n2cncn2)nc1 (configuration not stated) — higher, 19.04%
- CCN(CC1CCOC1)C(=O)NCc1nnc2n1CCCCC2 (configuration not stated) — higher, 91.82%
- CCN(CC1CCOC1)C(=O)NCc1nnc2n1CCC2 (configuration not stated) — higher, 118.1%
- CCN(Cc1ccco1)C(=O)NCc1nnc2n1CCCCC2 — lower, 0.3449%
- O=C(NCc1nnc2n1CCCCC2)N(CC1CCOC1)C1CC1 (configuration not stated) — higher, 99.15%
- CCN(Cc1ccco1)C(=O)NCc1nnc2n1CCC2 — lower, -0.2431%
- Cc1ccc(CN(C(=O)NCc2nnc3n2CCCCC3)C2CC2)o1 — lower, 2.122%
- O=C(NCc1nnc2n1CCCC2)N(Cc1ccccc1F)C1CC1 — lower, -10.57%
- O=C(NCc1nnc2n1CCCCC2)N(Cc1ccncc1)C1CC1 — lower, -19.08%
- CCN(CC1CC1)C(=O)NCc1nnc2n1CCC2 — higher, 96.27%
- O=C(NCc1nnc2n1CCC2)N(Cc1ccco1)C1CC1 — lower, 0.3443%
- COCc1ccccc1CNC(=O)CN1CCC2(CCOC2)C1 (configuration not stated) — lower, -0.6554%
- Cc1nn2c(N3CCCC(C#N)C3)cc(-c3ccccc3)nc2c1C (configuration not stated) — lower, -8.58%
- Cc1ccsc1-c1nccn1CCN1CCCOC1=O — higher, 94.33%
- Cc1nc[nH]c1-c1nccn1-c1cccc(CN2CCCC2)c1 — higher, 12.04%
- Cc1ccsc1-c1nccn1CCS(=O)(=O)N1CCCC1 — lower, -5.417%
- Cc1nc[nH]c1-c1nccn1CCN1CCCOC1=O — higher, 97.83%
- Cc1nc[nH]c1-c1nccn1CCN1CCCC1=O — higher, 101.5%
- CCc1nccn1CCCn1ccnc1-c1[nH]cnc1C — higher, 10.91%
- COCCn1ccnc1-c1[nH]cnc1C — lower, 8.201%
- CCN(CC)CCn1ccnc1-c1[nH]cnc1C — higher, 9.707%
- Cc1ccsc1-c1nccn1CCS(C)(=O)=O — lower, -15.8%
- Cc1nc[nH]c1-c1nccn1CCN1CCOC1=O — higher, 102.9%
- Cc1nc[nH]c1-c1nccn1CCN(C)S(C)(=O)=O — lower, -5.143%
- Cc1nc[nH]c1-c1nccn1CCCN(C)C — lower, -1.575%
- CN(C)c1ncc(CNC(=O)Nc2ccc(C(F)(F)F)cc2)n1C — higher, 20.28%
- COc1cc(N2CCCn3cnc(COC(C)C)c3C2)ncn1.O=CO — lower, -4.807%
- CC(=O)NCCC(=O)Nc1sccc1C(=O)C(C)(C)C — higher, 21.69%
- c1ccc(COc2ccccc2NC2CCOCC2)nc1 — lower, -16.72%
- CN(CC(=O)NS(=O)(=O)c1ccsc1)Cc1ccccc1 — lower, -14.35%
- O=C(CCc1ccsc1)N(Cc1ccccn1)C1CC1 — lower, 0.03996%
- Cc1ccc(CC(NC(=O)CN(C)C2CC2)c2ccccn2)cc1 (configuration not stated) — lower, -26.42%
- Cc1csc(C(Cc2ccsc2)NC(=O)CN(C)Cc2ccccn2)n1.Cl (configuration not stated) — higher, 143%
- Cc1cc(C)n(CC(=O)NC(Cc2ccsc2)c2ccccn2)c(=O)n1.Cl (configuration not stated) — lower, -15.12%
- CN(CC(=O)NC(Cc1ccsc1)c1cccnc1)Cc1ccccn1.Cl (configuration not stated) — higher, 89.62%
- CN(CC(=O)NC(Cc1ccsc1)c1cccnc1)Cc1cccnc1.Cl (configuration not stated) — higher, 75.58%
- CC(CNC(=O)CCc1ccccn1)c1ccsc1 (configuration not stated) — lower, 1.276%
- Cc1csc(C(Cc2ccsc2)NC(=O)CN(C)Cc2cccnc2)n1.Cl (configuration not stated) — higher, 118.2%
- Cc1csc(C(C#N)C(=O)NCc2cccnc2)n1 (configuration not stated) — lower, -20.56%
- CN(CC(=O)N1CC(C)(C)[C@](O)(C2CC2)C1)Cc1cccnc1 — lower, -2.465%
- Cc1nc(CN(Cc2cccnc2)Cc2ccsc2)c[nH]1 — lower, -3.654%
